Screening data (PubChem BioAssay)
Anthrax LF prot – anthrax lethal factor protease inhibition; inhibition, % at 10 µM; 0.12% of 360,000 active; multiplex microsphere protease cleavage assay, LF
3CLpro inhibitor – SARS-CoV 3CLpro protease inhibition; recombinant SARS-CoV 3CLpro, quenched FRET peptide cleavage; P0C6X7; inhibition, % at 6 µM; 0.14% of 290,000 active; in the data active means inhibition above about 12%
BoNT A protease – BoNT A light chain protease inhibition | multiplex microsphere protease substrate cleavage, flow cytometry | 0.17% of 360,000 active | AID 588499 | inhibition, % at 10 µM
Bead autofluor – compound fluorescence in toxin protease inhibitor counterscreen. compound autofluorescence counterscreen, microsphere flow cytometry; hits give high values. fluorescence intensity (concentration not given with the values). 3.1% of 360,000 active; in the data active means fluorescence intensity above about 16000; inconclusive means no clear call, values can overlap the other calls
BoNT F protease – BoNT F light chain protease inhibition | AID 588497 | Multiplex microsphere protease cleavage assay, flow cytometry | 0.22% of 360,000 active | inhibition, % at 10 µM; in the data active means inhibition above about 35%, passing the limit was not always enough; inconclusive means no clear call, values can overlap the other calls
Large screens that a line does not name were inactive; ! = not active in a repeat. A selection: hits, their analogues and other compounds. The true share with any hit is near 3.5%. Unless noted, no stated cut-off is given here; in the data, active means inhibition above about 30%; inconclusive means no clear call, values can overlap the other calls; inactive means below that.

CCOc1ccc(CCNC(=O)CCc2c(C)nc3ncnn3c2C)cc1OCC	none
Cc1sc(NC(=O)CSc2ncn(-c3ccccc3)n2)nc1-c1ccccc1	Bead autofluor 16319
CCOC(=O)c1[nH]nc(C(=O)c2ccc(Br)cc2)c1O	Bead autofluor 18245
Nc1nc(-c2cccnc2)nn1C(=O)Cc1ccccc1	Bead autofluor 22678
Nc1ccc(C(=O)OCc2nc3ccccc3s2)cc1	none
COc1ccc2c3c(c(=O)oc2c1OCC(=O)O)CCCC3	none
COC(=O)C(C)Sc1ccc2nnc(CCNS(=O)(=O)c3ccc(C)cc3)n2n1 (centres undefined)	none
Cn1c(=O)c2c(-c3ccccc3)n(-c3cc(Cl)c([N+](=O)[O-])cc3O)cc2n(C)c1=O	Bead autofluor 21612 (no result: 3CLpro inhibitor)
c1cncc(Nc2nc(-c3cccnc3)cs2)c1	none
COC(=O)Cc1c(C)nc2nc(NCc3cccc([N+](=O)[O-])c3)[nH]n2c1=O	Bead autofluor 19811
Cc1cccc(-c2noc(CCC(=O)N3CCN(c4cc(C)ccc4C)CC3)n2)c1	none (no result: 3CLpro inhibitor)
CCN(CC)c1ccc2cc(-c3nc4ccccc4[nH]3)c(=O)oc2c1	BoNT A protease 33, BoNT F protease 59
CCN(CC)c1ccc2cc(-c3nc4ccccc4n3C)c(=O)oc2c1	Bead autofluor 16417
N#Cc1nc(-c2ccccc2F)oc1NCc1ccccc1	none
O=S(=O)(Cc1ccccc1)N1CCc2ccccc2C1	BoNT A protease inconclusive, Bead autofluor 26161
O=C(O)CNC(=O)c1ccccc1NC(=O)c1ccco1	Bead autofluor 22742
COc1cc(-c2noc(CCCC(=O)NC3CCCCC3)n2)cc(OC)c1OC	BoNT A protease inconclusive, Bead autofluor 17180
COc1cc(OC)c(C2C(C(=O)Nc3ccccc3)=C(C)Nc3ncnn32)cc1OC (centres undefined)	Bead autofluor 16373
Cc1cc(C)c(C#N)c(Oc2ccccc2)n1	none
Cc1ccc(NC(=O)CSc2nnc3ccccn23)c(Cl)c1	none (no result: 3CLpro inhibitor)
CC1=C(C(=O)OC2CCCC2)C(c2ccc(C)o2)C2=C(CC(c3cccs3)CC2=O)N1 (centres undefined)	Bead autofluor 22029
COc1ccccc1N1CCN(CC(O)COc2cccc3ccccc23)CC1 (centres undefined)	3CLpro inhibitor 16.8!
O=C(CCS(=O)(=O)c1ccc(F)cc1)N1CCN(c2ccccc2)CC1	none (no result: 3CLpro inhibitor)
CCSc1nnc(-c2cccnc2)n1-c1ccc(Cl)c(C)c1	Bead autofluor 17981
CC(C)(C)C(=O)CN1C(=O)NC(C)(Cc2ccc3c(c2)OCO3)C1=O (centres undefined)	none
O=C(NCCOC(=O)c1ccccc1C(=O)OCCNC(=O)c1cccnc1)c1cccnc1	Bead autofluor 19258
CN(C)c1nc(OCCOC(=O)COc2ccc(Cl)cc2Cl)nc(N(C)C)n1	Bead autofluor 21324
CCN(CC)CCc1nc(-c2ccccc2)no1	none (no result: 3CLpro inhibitor)
CCOC(=O)Cc1[nH]nc2c1C(c1cccc(OC)c1OC)C(C#N)=C(N)O2 (centres undefined)	none
CC1CCc2cc(F)ccc2N1C(=O)CCl (centres undefined)	none
Cn1c(=O)c(C#N)c(-c2ccc(F)cc2)c2cc(C(=O)c3cc(Cl)cc(Cl)c3O)cnc21	none
CC(COc1cccc2ccccc12)CN1CCN(C)CC1 (centres undefined)	Bead autofluor 24009
COc1ccc(Nc2nc(N)nc(CN3CCOCC3)n2)cc1	none
O=C(CC1SC(N2CCCCC2)=NC1=O)Nc1ccc(C(=O)NCCc2ccc(F)cc2)cc1 (centres undefined)	none (no result: 3CLpro inhibitor)
CCOc1ccc(NC(=O)Cn2c(=O)oc3cc(Cl)ccc32)cc1	none
COc1ccc(-c2cc(=O)oc3c(C)c(OCc4nn[nH]n4)ccc23)cc1	BoNT A protease inconclusive, Bead autofluor 23374
Cc1ccccc1NC(=O)C1CCCN(C(=O)Nc2ccc(F)cc2)C1 (centres undefined)	none
COc1ccc2nc(SCC(=O)Nc3ccccc3C)[nH]c2c1	Bead autofluor 20993
COc1cc(OC)c(-c2nc3cnccc3n2C)cc1OC	BoNT A protease inconclusive, Bead autofluor 16895
O=C(N/N=C\c1c(O)ccc2ccccc12)c1ccc(S(=O)(=O)N2CCCCC2)cc1	BoNT A protease 32
Cc1ccc(-c2noc(CCCC(=O)N3CCOCC3)n2)cc1	Bead autofluor 20543
CCNC(=O)c1c(C)[nH]c(C(=O)OCC)c1C	Bead autofluor 24505
CC(C)=CC(=O)NCc1c(Cl)cccc1-n1cccc1	Bead autofluor 24294
COc1ccc(-c2csc(C)n2)cc1	none
CCCOc1ccc(OCC(=O)c2[nH]c(C)c(C(C)=O)c2C)cc1	none
Cc1ccc(-n2ccnc2SCC(=O)O)cc1C	none
